# Laboratory results published in ChEMBL document CHEMBL4513216, “Probing the Open Global Health Chemical Diversity Library for Multistage-Active Starting Points for Next-Generation Antimalarials” (ACS Infect Dis, 2020).
# Out of some 69,000 compounds screened, about 8,600 (12%) showed an effect of 50% or more. The sample holds strong results, similar compounds and a random draw of the others, so the mix is not that of the screen.
# System: Plasmodium berghei
# Assay: Screen against P. berghei liver stage (PbLuc), transformed with Luciferase, at 10uM
# Assay type: functional, HepG2
# Details: tested at 10 uM
row,Compound,INHIBITION
1,O=C(Nc1ccc(N2CCOCC2)nc1)N1CCc2sccc2C1,-17.9%
2,c1coc(CN2CCC3(CC2)COC(COCC2CC2)C3)c1 (centres undefined),-28.2%
3,CC(C)N1CCOCC2(CCCN(C(=O)c3cncn3C)C2)C1 (centres undefined),76.3%
4,CNC(=O)C1(CCCc2ccccn2)CCN1Cc1coc(C)n1 (centres undefined),9.05%
5,COCc1cnc2n1CCN(C(=O)c1ocnc1C)C2C (centres undefined),20.5%
6,CCC[C@H]1CN(Cc2cncn2C)C[C@@H]1NC(=O)C1(COC)CCC1,28%
7,O=C1NCCCC1NC(=O)C1(c2cccc(Cl)c2)CCC1 (centres undefined),-2.27%
8,CNc1cc(C2CN(CC(=O)N(C)C)CCO2)nc(C)n1 (centres undefined),14.7%
9,O=C(c1cscn1)N1CCC2(CCCN(CCOc3ccccc3)C2)C1 (centres undefined),-31.9%
10,c1ccc(CN2CCC(Cc3noc(C4CC4)n3)CC2)cc1,28.8%
11,CCc1n[nH]c(=O)c(C(=O)N2CCSC(C)(C)C2)c1CC,18.7%
12,O=C(NCC1CC1)C1=NOC2(CCN(S(=O)(=O)c3ccc(F)cc3)C2)C1 (centres undefined),-19.1%
13,O=C(Cn1nnn(-c2cccs2)c1=O)N(CC1CCOC1)C1CC1 (centres undefined),51.7%
14,CCOC1COC2(CCN(Cc3cccnc3OC)CC2)C1 (centres undefined),18.6%
15,Cc1cc(C(=O)N2C[C@H]3CCC[C@@]3(CO)C2)c2ccc(F)cc2n1,58.6%
16,Cc1ccn2ncc(C(=O)N3CCCC(n4ccnc4C)C3)c2n1 (centres undefined),-31.5%
17,CCCN1CCC(CNC(=O)N2CCCC2c2c(C)n[nH]c2C)CC1 (centres undefined),24.3%
18,CC(Cn1cccn1)NC(=O)CCc1nc(C(C)(C)C)no1 (centres undefined),10.6%
19,Cc1noc(C)c1CN(C)C(=O)c1ccc(C(F)(F)F)nc1,-9.37%
20,CCCC1c2cccn2CCN1C(=O)Cn1cnc2sc(C)cc2c1=O (centres undefined),11.35%

row,Compound,INHIBITION
1,Cc1nnc(SCCNc2cc(C3CC3)ncn2)s1,4.52%
2,O=c1cc(N2CCCCC2)cnn1C[C@H](O)CO,2.7%
3,CC(NCCN1CCN(C(=O)C2CCCC2)CC1)c1cnn(C)c1 (centres undefined),17.1%
4,Fc1cccnc1OC[C@@]12CCO[C@@H]1CCN(CC1CCOCC1)C2,-17.7%
5,CC(C)c1nnc2n1CC(CNCc1ccsc1)CC2 (centres undefined),5.85%
6,Cc1ccc(N2Cc3cnn(C)c3C(COCC3CC3)C2)nn1 (centres undefined),24.6%
7,COc1ccc(C)cc1CN1CCC(c2cc3ncccc3cn2)CC1,87.9%
8,Cc1ccc(CN2CCC3(CC2)C(=O)Nc2ccccc23)s1,23.5%
9,CC1CN(C(=O)CN(Cc2ccccc2)C2CC2)CCO1 (centres undefined),15.6%
10,Cc1nn(C)c(C)c1CC(=O)N1CCCC(n2cccn2)C1 (centres undefined),7.13%
11,O=C(Nc1cccnc1)C1CCCN(c2cc(-n3cccn3)ncn2)C1 (centres undefined),50.2%
12,CCOCCOCc1cccc(CNc2cncc(-n3cccn3)n2)c1,24.2%
13,O=S(=O)(Cc1c(F)cccc1F)NCCOc1cccnc1,42.4%
14,CC(C)c1noc(CCCC(=O)NC(C)c2nnc3n2CCC3)n1 (centres undefined),50.2%
15,Cc1ccc(NC2CCN(C(=O)c3ccncc3)CC2)nn1,-39.7%
16,CCNc1ncc(C(=O)N2CCc3c(nc(C)nc3N(C)C)C2)cn1,36.7%
17,CCC(Nc1nnnn1-c1ccccc1)C(=O)Nc1ccccc1C (centres undefined),-19.1%
18,Cn1nc2c(c1NC(=O)c1ccc(C3CCCN3C3CCC3)s1)CCC2 (centres undefined),15.4%
19,CS(=O)(=O)N1CCc2ncc(CNC(=O)C3CCC3)n2CC1,-18.2%
20,O=C1COc2cc(S(=O)(=O)NCCC3=CCCCC3)c(Cl)cc2N1,48.4%

row,Compound,INHIBITION
1,Cc1cn2c(=O)c(-c3ccnc(NC4CCOCC4)n3)cnc2s1,-9.27%
2,CC(C)Nc1nc(N2CCOCC2)nc2c1CN(Cc1ccoc1)CC2,55.2%
3,O=C(C1CC1)N1CC2(CCN(CC3CC3)CC2)c2cc(F)ccc21,-15.9%
4,COc1ccc(C(=O)Nc2n[nH]c(C3CCCO3)n2)cc1 (centres undefined),32.3%
5,O=C(NCc1ccccc1)N1CCc2ncnc(NC3CC3)c2CC1,40.3%
6,CN(CC1Cc2ccccc2CN1C)C(=O)CSc1nccn1C (centres undefined),40.9%
7,Cc1cc(CN(C)Cc2ncc(-c3ccccc3)o2)no1,50.7%
8,CC(NCC(=O)N(C)C1CC1)c1ccc(S(C)(=O)=O)c(F)c1 (centres undefined),34.7%
9,CCc1ccc(C2COCCN2C(=O)Nc2ccc(C#N)cc2)o1 (centres undefined),65.3%
10,COc1c(C2CC(=O)Nc3[nH]ncc32)cc2c(c1OC)OCO2 (centres undefined),7.38%
11,O=C(CCN1CCCCO1)NCc1cn2c(n1)SCC2,78.4%
12,Cc1nnsc1C(=O)NCc1cccnc1N1CCCC(O)C1 (centres undefined),66.3%
13,CC(=O)N1CCCC(c2nnc3n2CCN(C(=O)C2CCCCC2)C3)C1 (centres undefined),33.39%
14,Cc1sc2nc(C(F)(F)F)nc(N3CCN(C)CC3)c2c1C,65.8%
15,CCc1noc(CCC(=O)N[C@@H]2CC[C@@H](n3ccnc3)[C@@H]2O)n1,8.72%
16,CCCNC(c1ccc(F)cc1)c1cccnc1 (centres undefined),42.1%
17,Cc1cc(CNC(=O)NCc2ccccc2N2CCOCC2)no1,52.4%
18,O=C(c1cc(=O)[nH]c(=O)[nH]1)N1CCCC(CO)(CC2CC2)C1 (centres undefined),47.6%
19,CC(=O)Nc1ccc2c(c1)CN(C(=O)c1ccco1)CC2,55.7%
